According to the antibiotic and cytotoxicity screens of Wong et al. (2023):
About 1,500 (3.8%) of roughly 39,000 compounds were called active. The sample as a whole holds a higher share of actives than the screen did.

test system: HSkMC (human skeletal muscle cells); experiment: cytotoxicity call (relative viability < 0.9); conditions: 10 µM

SMILES | cytotoxicity call
COc1cccc2c1C(=O)c1c(O)c3c(c(O)c1C2=O)CC(O)(C(=O)CO)CC3OC1CC(N)C(O)C(C)O1.Cl (stereo unspecified) | inactive
Cc1noc(C)c1NC(=O)Nc1ccc2c(c1)C(=O)N([C@H](C)CO)C[C@H](C)[C@H](CN(C)Cc1ccc(Oc3ccccc3)cc1)O2 | inactive
C[C@H]1CN([C@@H](C)CO)C(=O)c2c(c3ccccc3n2C)-c2ccccc2CO[C@@H]1CN(C)Cc1ccccc1C(F)(F)F | active
Cc1sc2[nH]cnc(=S)c2c1C | inactive
CO[C@H]1C[C@@H](O[C@@H]2/C(C)=C/C[C@@H]3C[C@@H](C[C@]4(CC[C@H](C)[C@@H](C5CCCCC5)O4)O3)OC(=O)[C@@H]3C=C(C)/C(=N/O)[C@H]4OC/C(=C\C=C\[C@@H]2C)[C@]43O)O[C@@H](C)[C@@H]1O | inactive
Cc1ccc(S(=O)(=O)N(C)C[C@H]2Oc3ncc(C#CCC(C)C)cc3C(=O)N([C@@H](C)CO)C[C@H]2C)cc1 | inactive
C[C@H](CO)N1C[C@H](C)[C@H](CN(C)S(C)(=O)=O)Oc2ccc(NC(=O)Nc3ccc(C(F)(F)F)cc3)cc2CC1=O | inactive
CO[C@H]1CN(C)C(=O)c2ccc(NC(=O)Nc3ccc(Cl)cc3)cc2OC[C@@H](C)N(C(=O)Nc2c(C)noc2C)C[C@H]1C | inactive
CC1CCC2(C)C(C=O)=CCCC2C1(C)CC1OC(O)C(=O)C12CO2 (stereo unspecified) | inactive
C=C(C)C1CCC2(CO)CCC3(C)C(CCC4C5(C)CCC(O)C(C)(C)C5CCC43C)C12 (stereo unspecified) | active
OC[C@@H]1CC[C@@H]2O[C@H](CCc3ccc(C#CCc4ccccc4)cc3)[C@@H](n3cc(-c4ccccc4)nn3)C[C@@H]2O1 | inactive
COc1ccc(NC(=O)Nc2ccc3c(c2)C(=O)N([C@H](C)CO)C[C@H](C)[C@@H](CN(C)Cc2ccc(C(F)(F)F)cc2)OCCCC[C@H](C)O3)cc1 | inactive
C[C@@H]1CCCCO[C@H](CN(C)Cc2ccc(C(F)(F)F)cc2)[C@@H](C)CN([C@@H](C)CO)C(=O)c2cc(NC(=O)C3CCCCC3)ccc2O1 | inactive
CC(=O)O[C@H]1C[C@@]2(C)[C@@H](C[C@@H](O)[C@@H]3[C@@]4(C)CC[C@@H](O)[C@@H](C)[C@@H]4CC[C@@]32C)/C1=C(/CCC=C(C)C)C(=O)O | inactive
C[C@@H]1O[C@@H](O[C@H]2[C@H](O)[C@@H](O)[C@H](OC[C@H]3O[C@@H](OC(=O)[C@]45CCC(C)(C)C[C@@H]4C4=CC[C@H]6[C@@]7(C)CC[C@H](O[C@H]8OC[C@H](O)[C@H](O)[C@H]8O[C@H]8O[C@@H](C)[C@H](O)[C@@H](O)[C@H]8O)[C@@](C)(CO)[C@@H]7CC[C@@]6(C)[C@]4(C)CC5)[C@H](O)[C@@H](O)[C@@H]3O)O[C@@H]2CO)[C@H](O)[C@H](O)[C@H]1O | inactive
Cc1ccc(S(=O)(=O)N(C)C[C@@H]2Oc3ccc(NC(=O)Nc4ccc(C(F)(F)F)cc4)cc3C(=O)N([C@@H](C)CO)C[C@H]2C)cc1 | inactive
Cc1cccc(S(=O)(=O)N2C[C@H](O)COC[C@H]3O[C@@H](CC(=O)NCCCN4CCOCC4)CC[C@@H]32)c1 | inactive
COc1ccc(NC(=O)Nc2cccc3c2O[C@@H](CN(C)S(=O)(=O)c2cn(C)cn2)[C@@H](C)CN([C@@H](C)CO)C3=O)cc1 | inactive
C[C@H]1O[C@@H](OC(=O)[C@]23CCC(C)(C)C[C@H]2C2=CC[C@H]4[C@@]5(C)CC[C@H](O[C@@H]6O[C@H](C(=O)O)[C@@H](O)[C@H](O[C@@H]7OC[C@@H](O)[C@H](O)[C@H]7O)[C@H]6O[C@@H]6O[C@H](CO)[C@H](O)[C@H](O)[C@H]6O)[C@@](C)(C=O)[C@@H]5CC[C@@]4(C)[C@]2(C)C[C@H]3O)[C@H](O[C@H]2O[C@@H](CO)[C@@H](O)[C@@H](O)[C@@H]2O)[C@@H](O)[C@H]1O[C@@H]1O[C@H](C)[C@@H](O[C@H]2OC[C@@H](O)[C@@H](O)[C@@H]2O)[C@H](O)[C@@H]1O | inactive
C[C@@H]1CN([C@H](C)CO)C(=O)c2cc(-c3cccc(C#N)c3)cnc2O[C@H]1CN(C)C(=O)c1cnccn1 | inactive
C/C=C1\NC(=O)[C@H]2CSSCC/C=C/[C@H](CC(=O)N[C@H](C(C)C)C(=O)N2)OC(=O)[C@H](C(C)C)NC1=O | active
CN(C)Cc1ccc([C@@H](N)c2ccncc2)cc1 | inactive
CO[C@@]12[C@H](COC(N)=O)C3=C(C(=O)C(C)=C(N)C3=O)N1C[C@@H]1N[C@@H]12 | inactive
COc1cccc(C#Cc2cnc3c(c2)C(=O)N([C@@H](C)CO)C[C@H](C)[C@@H](CN(C)C(=O)C2CCC2)O3)c1 | inactive
C[C@@H]1CN([C@@H](C)CO)C(=O)c2cc(NC(=O)Nc3ccc(F)cc3)ccc2O[C@@H](C)CCCCO[C@@H]1CN(C)Cc1ccc2c(c1)OCO2 | inactive
CC1(C)[C@@H](OC(=O)CCC(=O)O)CC[C@]2(C)[C@H]3C(=O)C=C4[C@@H]5C[C@@](C)(C(=O)O)CC[C@]5(C)CC[C@@]4(C)[C@]3(C)CC[C@@H]12 | inactive

SMILES | cytotoxicity call
CC(=O)O[C@H]1C[C@@]2(C)[C@H]3CC=C4[C@@H](C[C@@H](O[C@H]5O[C@@H](CO)[C@@H](O)[C@@H](O)[C@@H]5O)[C@@H](O)C4(C)C)[C@@]3(C)CC[C@@]2(C)[C@@H]1C(C)(O)C(=O)CCC(C)(C)O (stereo partly specified) | inactive
C=CCNC(=O)[C@H]1[C@@H]2C(=O)O[C@@H](c3ccccc3)[C@@H](c3ccccc3)N2[C@@H](c2ccccc2OCCO)[C@]12C(=O)Nc1ccc(C#CC3(O)CCCCCC3)cc12 | inactive
COc1ccc2c(-c3ccc(Cl)cc3)c(C)oc2c1 | inactive
O=C(C[C@H]1C[C@H]2c3cc(NC(=O)Nc4ccccc4F)ccc3O[C@H]2[C@H](CO)O1)NCc1ccc(Oc2ccccc2)cc1 | inactive
C[C@@H]1CN([C@H](C)CO)C(=O)c2cc(NC(=O)Cc3cn(C)c4ccccc34)ccc2O[C@@H]1CN(C)Cc1ccc(C(F)(F)F)cc1 | active
C[C@H]1CN([C@@H](C)CO)C(=O)c2cc(Br)cnc2O[C@@H]1CN(C)Cc1cccc(C(=O)O)c1 | inactive
CO[C@@H]1CN(C)C(=O)c2cc(NC(=O)NC(C)C)ccc2OC[C@H](C)N(Cc2ccc(-c3ccccn3)cc2)C[C@@H]1C | inactive
COc1ccccc1-c1cnc2c(c1)C(=O)N([C@@H](C)CO)C[C@H](C)[C@H](CN(C)C(=O)c1cccnc1)O2 | inactive
C[C@H]1CN([C@@H](C)CO)C(=O)Cc2cc(NC(=O)Nc3ccccc3)ccc2O[C@H]1CN(C)Cc1ccc(Cl)c(Cl)c1 | active
C[C@@H]1O[C@@H](O[C@H]2[C@H](O[C@H]3[C@H](O)[C@@H](O[C@@H]4O[C@H](CO)[C@@H](O[C@@H]5O[C@H](CO)[C@H](O)[C@H]5O)[C@H](O)[C@H]4O)[C@H](O[C@H]4CC[C@]5(C)[C@H]6CC[C@]78OC[C@@]9(CCC(C)(C)C[C@@H]97)[C@H](O)C[C@@]8(C)[C@]6(C)CC[C@H]5C4(C)C)O[C@@H]3C(=O)O)O[C@H](CO)[C@H](O)[C@@H]2O)[C@H](O)[C@H](O)[C@H]1O | inactive
Cc1noc(C)c1NC(=O)Nc1ccc2c(c1)C(=O)N([C@@H](C)CO)C[C@@H](C)[C@H](CN(C)Cc1ccc(C(F)(F)F)cc1)O2 | inactive
C[C@@H]1CC[C@@]2(OC1)O[C@H]1C[C@H]3[C@H]4CC=C5C[C@@H](O[C@@H]6O[C@H](CO)[C@@H](O[C@@H]7O[C@@H](C)[C@H](O)[C@@H](O)[C@H]7O[C@@H]7O[C@@H](C)[C@H](O)[C@@H](O)[C@H]7O)[C@H](O)[C@H]6O)CC[C@]5(C)[C@@H]4CC[C@]3(C)[C@H]1[C@@H]2C | active
CO[C@@H]1[C@@H](O[C@@H]2O[C@H](C)[C@@H](O[C@H]3C[C@@](C)(O)[C@@H](OC(=O)CC(C)C)[C@H](C)O3)[C@H](N(C)C)[C@H]2O)[C@@H](CC=O)C[C@@H](C)[C@@H](O)/C=C\C=C/C[C@@H](C)OC(=O)C[C@H]1OC(C)=O | inactive
COCCCN1C(=O)[C@@]2(Cc3ccccc31)c1ccccc1C(=O)N(Cc1ccccc1)[C@H]2c1ccc(CO)cc1 | inactive
CCCC#Cc1cnc2c(c1)C(=O)N([C@@H](C)CO)C[C@H](C)[C@H](CN(C)C(=O)c1ccc3c(c1)OCO3)O2 | inactive
Cl.OC(c1cc(C(F)(F)F)nc2c(C(F)(F)F)cccc12)C1CCCCN1 (stereo unspecified) | active
C[C@H](CO)N1C[C@H](C)[C@H](CN(C)C(=O)Nc2cccc3ccccc23)Oc2c(NC(=O)NC3CCCCC3)cccc2C1=O | inactive
CCCC[C@@H](C)/C=C(C)/C=C(\C)C(=O)NC1=C[C@@](O)(/C=C/C=C/C=C/C(=O)NC2C(=O)CCC2=O)[C@@H]2O[C@@H]2C1=O | active
Cc1noc(C)c1S(=O)(=O)Nc1ccc2c(c1)CC(=O)N([C@@H](C)CO)C[C@@H](C)[C@H](CN(C)C(=O)Nc1ccc3c(c1)OCO3)O2 | inactive
C[C@H](CO)N1C[C@H](C)[C@@H](CN(C)Cc2ccc(Cl)c(Cl)c2)Oc2ccc(NC(=O)NC3CCCCC3)cc2CC1=O | inactive
C[C@@H]1CN([C@@H](C)CO)C(=O)Cc2cc(NS(=O)(=O)c3ccc(Cl)cc3)ccc2O[C@@H]1CN(C)S(C)(=O)=O | inactive
CNC(=O)C[C@@H]1CC[C@@H]2[C@H](COc3ccc(NC(=O)c4ccc(C(F)(F)F)cc4)cc3C(=O)N2C)O1 | inactive
C[C@@H]1CN([C@@H](C)CO)C(=O)Cc2cc(NC(=O)Cn3cnnn3)ccc2O[C@@H]1CN(C)Cc1ccc(C(F)(F)F)cc1 | inactive
C[C@@H]1CN([C@H](C)CO)C(=O)c2cc(NC(=O)C3CCCCC3)ccc2O[C@@H](C)CCCCO[C@@H]1CN(C)C(=O)c1ccccc1 | inactive
COC1=C(OC)C(=O)C(C/C=C(\C)CC/C=C(\C)CC/C=C(\C)CC/C=C(\C)CC/C=C(\C)CC/C=C(\C)CC/C=C(\C)CC/C=C(\C)CC/C=C(\C)CCC=C(C)C)=C(C)C1=O | inactive
